The values that follow come from PubChem BioAssay (Tox21).

Values joined by “and” are separate entries in the source; they are usually repeats but may differ in a detail not shown here. Identical values can stand only once. Unmarked numbers belong to inactive results. Records with an inconclusive call do not appear. Active and inactive are the calls of the source. Unless noted, calls come from the whole dose curve; as a rule, active = well fitted curve in the direction sought with a large enough effect in the repeat runs; inconclusive = weak or mixed curves; inactive = no such curve, though single readings can be large; an effect the other way counts as inactive or inconclusive.

Test [1] is described as follows: qHTS assay for small molecule agonists of the p53 signaling pathway (AID 651631; calls by dose curve; note: nearly all actives have a fitted effect of over 15% in size; note: potency is the fitted concentration of half-maximal effect). In a few lines: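 Quantitative high-throughput format: 4,000 p53RE-bla HCT-116 cells/well, 5 h pre-incubation, 16 h compound exposure at 37 °C, 2 h room-temperature substrate step, fluorescence intensity measured.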
Test [2] can be described thus: qHTS assay for small molecules that induce genotoxicity in human embryonic kidney cells expressing luciferase-tagged ATAD5 (AID 651632). Note: nearly all actives have a fitted effect of over 15% in size. In a few lines: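 ATAD5-luc HEK293T, 2,000 cells/well; cpd or DMSO pin-transferred; 16 hr, 37C/5% CO2; Amplite 30 min RT; luminescence.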
Test [3] can be described thus: qHTS assay for small molecule agonists of the p53 signaling pathway - cell viability (AID 651633; calls by dose curve; note: nearly all actives have a fitted effect of over 30% in size; note: potency is the fitted concentration of half-maximal effect). In a few lines:
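p53RE-bla cells, seeded at 4,000 per well and rested 5 h at 37 C/5% CO2, received compounds in DMSO for 16 h at 37 C. CellTiter-Glo was then added, and luminescence was read after 30 min at room temperature to gauge cytotoxicity.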
In general terms: qHTS replaces the single test concentration by a dilution series.

Test [4] can be described thus: qHTS assay for small molecules that induce genotoxicity in human embryonic kidney cells expressing luciferase-tagged ATAD5 - cell viability (AID 651634; calls by dose curve; note: nearly all actives have a fitted effect of over 25% in size; note: potency is the fitted concentration of half-maximal effect). The method, boiled down:
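Fluorescence from CellTiter-Fluor, reporting protease activity within live cells, served as the viability read-out. HEK293T cells carrying luciferase-tagged ATAD5 had been treated with compound for 15.5 hr at 37C.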

Test [5] can be described thus: qHTS assay for small molecule disruptors of the mitochondrial membrane potential - cell viability (AID 720634; calls by dose curve; note: nearly all actives have a fitted effect of over 20% in size; note: potency is the fitted concentration of half-maximal effect). In a few lines:
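Cells: HepG2, 2,000/well, attached overnight. Compound 1 hr, 37 C/5% CO2. +m-MPI dye, +CellTiter-Glo 30 min RT. Readout: luminescence (ATP).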

Test [6] in a line: qHTS assay to test for compound auto fluorescence at 590 nm (red) in HepG2 cells (AID 720674). Note: potency is the fitted concentration of half-maximal effect. The method, boiled down: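 Intrinsic compound fluorescence in the red window (Ex/Em 540/590 nm) is measured in attached HepG2 cells exposed for 1 hr, DMSO vehicle as baseline, benchmarked to Rose Bengal sodium.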
A short description of test [7]: qHTS assay to test for compound auto fluorescence at 535 nm (green) in HepG2 cells (AID 720675).
Test [8] can be described thus: qHTS assay to test for compound auto fluorescence at 460 nm (blue) in HEK293 cells (AID 720678). The method, boiled down:
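Blue-channel (Ex/Em 405/460 nm) intensity measured in HEK293 cultures after overnight compound exposure at 37C; signal expressed relative to triamterene. Cells plated 2,000 per well in 10% dialyzed FBS medium and allowed 4-5 hr to attach.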

Test [9] can be described thus: qHTS assay to test for compound auto fluorescence at 590 nm (red) in HEK293 cells (AID 720679). Note: potency is the fitted concentration of half-maximal effect. The method, boiled down: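 Red-channel autofluorescence (Ex/Em 540/590 nm; Rose Bengal sodium reference) was measured after overnight 37C, 5% CO2 exposure of attached HEK293 cells, 2,000 per well in medium with 10% dialyzed FBS.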
The nature of test [10]: qHTS assay for small molecule disruptors of the mitochondrial membrane potential (AID 720635). Note: potency is the fitted concentration of half-maximal effect. The method, boiled down: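 HepG2 cells (2,000/well) attached overnight at 37C, then took compound for 1 hr at 37C, 5% CO2. Mito-MPS dye was added for 30 min; fluorescence was read at 490/535 nm (monomers) and 540/590 nm (aggregates).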
Tags give direction and shape of the fitted curve or compound fluorescence and quenching.

Consider `Cc1[nH]cnc1C[C@H]1CCc2c(C)c3ccccc3n2C1=O`, for which the Potency result in test [1], in [2], in test [3], in test [4], in test [5] and in test [6] was “inactive” each time. Further, the Potency entry in [7], in test [8] and in test [9] was “inactive” throughout.

For `Cc1cccc2c1cc1ccc3cccc4ccc2c1c34`, the Potency in test [1] was 2.49 µM (active). The Potency result in test [2], in test [3], in test [4], in test [5], in test [6] and in [7] was “inactive” each time. Further, the Potency entry in test [8] and in test [9] was “inactive” each time.

As to `Cc1cccc(S(=O)(=O)O)c1C`, the Potency result in test [1], in test [2], in test [3], in test [4], in [5] and in test [6] was “inactive” throughout. For the same molecule, the Potency result in [7], in test [8] and in test [9] was “inactive” throughout.

With `CSc1ccc(C(=O)c2[nH]c(=O)[nH]c2C)cc1`, the Potency entry in test [1], in [2], in test [3], in test [4], in test [5] and in test [10] was “inactive” throughout. The Potency entry in test [6], in [7], in [8] and in [9] was “inactive” throughout.

Take `Clc1ccc2cc3ccccc3cc2c1`: the Potency in [1] is 54.4 µM (active). In addition, the Potency entry in [2], in test [3], in test [4], in test [5], in [6] and in [7] was “inactive” throughout. In addition, the Potency result in test [8] and in test [9] was “inactive” in each case.

Take `COCCCC/C(=N\OCCN)c1ccc(C(F)(F)F)cc1`: the Potency result in test [1], in test [2], in [3], in test [4], in test [5] and in [6] was “inactive” each time. Besides, the Potency result in [7] and in [9] was “inactive” each time.

`Cc1c(C)c2c(c(C)c1O)CCC(C)(COc1ccc(CC3SC(=O)NC3=O)cc1)O2` (stereo not drawn): the Potency is 29.8 µM (active) and 54.5 µM (active) in test [1]; 29.8 µM (active) and 61.1 µM (active) in test [3]. Also, the Potency result in test [2], in [4], in [5], in [6], in test [7] and in test [8] was “inactive” in each case. Also, the Potency result in test [9] was “inactive”.

Turning to `Cc1cc(N)c(S(=O)(=O)O)cc1Cl`, the Potency result in test [1], in [2], in [3], in [4], in test [5] and in test [6] was “inactive” throughout. Further, the Potency entry in [7], in test [8] and in [9] was “inactive” each time.

As to `CCN1/C(=C/C=C/c2sc3ccccc3[n+]2CC)Sc2ccccc21`, the Potency in test [1] is 15 µM (active); in [3], 16.8 µM (active); in test [4] it was 10.6 µM (active); in test [6] it was 12.6 µM (active); in test [9] it was 11.2 µM [fluorescent] (active). Besides, the Potency entry in test [2], in [5], in test [7] and in test [8] was “inactive” each time.

Regarding `COC(=O)C1=C(C)NC(C)=C(C(=O)OCC(C)C)C1c1ccccc1[N+](=O)[O-]` (stereo not drawn), the Potency in [1] is 26.6 µM (active); in test [4], 29.8 µM (active) and 48.6 µM (active). Further, the Potency entry in test [2], in [3], in [5], in test [6], in test [7] and in test [8] was “inactive” throughout. For the same molecule, the Potency result in [9] was “inactive”.

`O=C(Nc1cccc(Cl)c1)OCC#CCCl`: the Potency was 8.63 µM (active) in [1], 68.6 µM (active) in test [3], 61.1 µM (active) in test [4] and 21.7 µM (active) in [10]. Besides, the Potency result in test [2], in [6], in test [7], in [8] and in test [9] was “inactive” each time.

As to `O=c1[nH]cnc2nc[nH]c12`, the Potency entry in test [1], in test [2], in [3], in test [4], in [5] and in test [10] was “inactive” each time. Further, the Potency result in test [6], in test [7], in test [8] and in test [9] was “inactive” throughout.

Consider `CN1CCN(CCC(=O)N2c3ccccc3Sc3ccc(C(F)(F)F)cc32)CC1`, for which the Potency result in test [1], in [2], in test [3], in test [4], in test [5] and in [6] was “inactive” each time. The Potency entry in test [7], in test [8] and in [9] was “inactive” throughout.

For `CCCC1O[C@@H]2C[C@H]3[C@@H]4CCC5=CC(=O)C=C[C@]5(C)[C@H]4[C@@H](O)C[C@]3(C)[C@]2(C(=O)CO)O1` (stereo partly drawn), the Potency result in [1], in [2], in [3], in test [4], in test [5] and in test [10] was “inactive” each time. In addition, the Potency result in test [6], in test [7], in test [8] and in test [9] was “inactive” each time.

Consider `CNC(=O)c1ccccc1`, for which the Potency result in test [1], in test [2], in test [3], in test [4], in test [5] and in [6] was “inactive” in each case. For the same molecule, the Potency entry in test [7], in test [8] and in [9] was “inactive” in each case.

Regarding `NNC(=O)c1cccc(C(=O)NN)c1`, the Potency entry in test [1], in test [2], in test [3], in test [4], in test [5] and in [6] was “inactive” throughout. The Potency entry in test [7], in test [8] and in test [9] was “inactive” each time.

Take `CCN(C(=O)c1cc(C)cc(OC[C@H](C)Nc2ccncc2)c1)C(C)C`: the Potency result in test [1], in [2], in test [3], in [4], in test [5] and in test [6] was “inactive” each time. Further, the Potency entry in test [7], in test [8] and in [9] was “inactive” each time.

Consider `COc1cc(-c2ccc(N=C=O)c(OC)c2)ccc1N=C=O`, for which the Potency entry in [1], in test [2], in test [3], in [4], in [5] and in [6] was “inactive” in each case. Also, the Potency result in test [7], in test [8] and in test [9] was “inactive” each time.

Consider `CCCCCCCCn1sc(Cl)c(Cl)c1=O`, for which the Potency in test [1] was 17.2 µM (active); in [3], 30.6 µM (active); in test [4], 19.3 µM (active); in test [5] it was 27.3 µM (active). For the same molecule, the Potency entry in test [2], in [6], in [7], in [8] and in test [9] was “inactive” each time.
